Measured values reported in PubChem BioAssay (Tox21).
Inconclusive results are not listed. Calls of active or inactive are those of the source. The call rests on the fitted dose curve; in most records, active means well fitted curve in the direction sought with a large enough effect in the repeat runs; inconclusive means weak or mixed curves; inactive means no such curve, though single readings can be large; an effect the other way counts as inactive or inconclusive.

What was measured:
[1] = qHTS RealTime-Glo MT Cell Viability Assay in HepG2 cells - 24 hour (AID 1224867); further: nearly all actives have a fitted effect of over 50% in size
How it was run: (§1)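 Cells + NanoLuc/prosubstrate dispensed (600 cells/well) → 5 h at 37 C/5% CO2 → compounds in DMSO transferred → 40 h incubation at 37 C, luminescence read at 0, 8, 16, 24, 32, 40 h.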

[2] = qHTS RealTime-Glo MT Cell Viability Assay in HEK293 cells - 32 hour (AID 1224868); further: top concentration of the series differs between compounds; nearly all actives have a fitted effect of over 50% in size
How it was run: (§2)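 Tox21 10K qHTS, HEK293, 600 cells/well, RealTime-Glo reagent co-dispensed with cells; 5 h preincubation, compound by pintool, 37 C, luminescence at 0–40 h.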

[3] = A CellTox Green Cytotoxicity Assay to monitor cytotoxicity in HEK293 cells - 0 hour (AID 1224869); further: nearly all actives have a fitted effect of over 50% in size
How it was run: (§3)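 Tox21 screen in HEK293: membrane-impermeant cyanine dye fluoresces on binding dead-cell DNA; compound pinned 5 h post-seeding, plates held at 37 C, signal read repeatedly through 40 h.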

[4] = qHTS RealTime-Glo MT Cell Viability Assay in HepG2 cells - 40 hour (AID 1224870); further: nearly all actives have a fitted effect of over 50% in size
How it was run: (§4)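 HepG2 cells (600/well) mixed with RealTime-Glo MT reagent, settled 5 h at 37 C/5% CO2 before compound addition. Nonlytic NanoLuc luminescence from viable-cell prosubstrate reduction read repeatedly during 40 h treatment at 37 C.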

[5] = A CellTox Green Cytotoxicity Assay to monitor cytotoxicity in HEK293 cells - 40 hour (AID 1224871); further: nearly all actives have a fitted effect of over 45% in size
How it was run: as §3

[6] = qHTS RealTime-Glo MT Cell Viability Assay in HEK293 cells - 16 hour (AID 1224872)
How it was run: as §2

[7] = qHTS RealTime-Glo MT Cell Viability Assay in HepG2 cells - 8 hour (AID 1224873); further: nearly all actives have a fitted effect of over 55% in size
How it was run: as §4

[8] = qHTS RealTime-Glo MT Cell Viability Assay in HEK293 cells - 40 hour (AID 1224874); conditions: RealTime-Glo luminescence; max response: active compounds read low; further: nearly all actives have a fitted effect of over 50% in size
How it was run: (§5)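 HEK293 + NanoLuc + prosubstrate, 600 cells/well; 5 h, 37 C/5% CO2; compound 23 nL in DMSO by pintool; 37 C; luminescence read at 0, 8, 16, 24, 32 and 40 h time points.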

[9] = A CellTox Green Cytotoxicity Assay to monitor cytotoxicity in HEK293 cells - 24 hour (AID 1224875); further: series mostly up to about 77 µM; nearly all actives have a fitted effect of over 45% in size
How it was run: as §3

[10] = A CellTox Green Cytotoxicity Assay to monitor cytotoxicity in HepG2 cells - 16 hour (AID 1224876); further: nearly all actives have a fitted effect of over 45% in size
How it was run: (§6)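 Measurements at 0, 8, 16, 24, 32 and 40 h of treatment captured CellTox Green fluorescence in HepG2 cells that had been co-plated with reagent and preincubated 5 h at 37 C/5% CO2.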

[11] = qHTS RealTime-Glo MT Cell Viability Assay in HepG2 cells - 32 hour (AID 1224877); further: nearly all actives have a fitted effect of over 55% in size
How it was run: as §1

[12] = A CellTox Green Cytotoxicity Assay to monitor cytotoxicity in HepG2 cells - 24 hour (AID 1224878); further: nearly all actives have a fitted effect of over 45% in size
How it was run: as §6

[13] = A CellTox Green Cytotoxicity Assay to monitor cytotoxicity in HepG2 cells - 40 hour (AID 1224879); further: nearly all actives have a fitted effect of over 40% in size
How it was run: as §6

[14] = qHTS RealTime-Glo MT Cell Viability Assay in HEK293 cells - 0 hour (AID 1224880)
How it was run: as §5

[15] = A CellTox Green Cytotoxicity Assay to monitor cytotoxicity in HEK293 cells - 32 hour (AID 1224881); further: nearly all actives have a fitted effect of over 40% in size
How it was run: as §3

[16] = A CellTox Green Cytotoxicity Assay to monitor cytotoxicity in HepG2 cells - 0 hour (AID 1224882); further: nearly all actives have a fitted effect of over 35% in size
How it was run: as §6

[17] = A CellTox Green Cytotoxicity Assay to monitor cytotoxicity in HepG2 cells - 32 hour (AID 1224883); further: nearly all actives have a fitted effect of over 50% in size
How it was run: as §6

[18] = A CellTox Green Cytotoxicity Assay to monitor cytotoxicity in HEK293 cells - 8 hour (AID 1224884); further: nearly all actives have a fitted effect of over 35% in size
How it was run: as §3

[19] = qHTS RealTime-Glo MT Cell Viability Assay in HepG2 cells - 16 hour (AID 1224885); further: nearly all actives have a fitted effect of over 50% in size
How it was run: as §1

[20] = qHTS RealTime-Glo MT Cell Viability Assay in HEK293 cells - 24 hour (AID 1224886)
How it was run: as §2
On the % scale 0 is the no-effect control and ±100 the full control effect.

c1ccc(-c2nn[nH]n2)cc1
inactive: outcome [1] | Potency [2] | Potency [3] | outcome [4] | Potency [5] | Potency [6] | outcome [7] | max response [8] 6% | Potency [9] | Potency [10] | outcome [11] | Potency [12] | Potency [13] | Potency [14] | Potency [15] | Potency [16] | Potency [17] | Potency [18] | outcome [19] | Potency [20]

Cn1nnc2c(C(N)=O)ncn2c1=O
inactive: outcome [1] | Potency [2] | Potency [3] | outcome [4] | Potency [5] | Potency [6] | outcome [7] | max response [8] 3.79% | Potency [9] | Potency [10] | outcome [11] | Potency [12] | Potency [13] | Potency [14] | Potency [15] | Potency [16] | Potency [17] | Potency [18] | outcome [19] | Potency [20]

CNCCS(=O)(=O)O
inactive: outcome [1] | Potency [2] | Potency [3] | outcome [4] | Potency [5] | Potency [6] | outcome [7] | max response [8] 4.21% | Potency [9] | Potency [10] | outcome [11] | Potency [12] | Potency [13] | Potency [14] | Potency [15] | Potency [16] | Potency [17] | Potency [18] | outcome [19] | Potency [20]

N#CCC(=O)NN
inactive: outcome [1] | Potency [2] | Potency [3] | outcome [4] | Potency [5] | Potency [6] | outcome [7] | max response [8] 1.05% | Potency [9] | Potency [10] | outcome [11] | Potency [12] | Potency [13] | Potency [14] | Potency [15] | Potency [16] | Potency [17] | Potency [18] | outcome [19] | Potency [20]

C=C(C)c1cccc(C(C)(C)N=C=O)c1
inactive: outcome [1] | Potency [2] | Potency [3] | outcome [4] | Potency [5] | Potency [6] | outcome [7] | max response [8] 3.52% | Potency [9] | Potency [10] | outcome [11] | Potency [12] | Potency [13] | Potency [14] | Potency [15] | Potency [16] | Potency [17] | Potency [18] | outcome [19] | Potency [20]

OC[C@@H](O)C(O)[C@@H](O)CO (stereo not given in full)
inactive: outcome [1] | Potency [2] | Potency [3] | outcome [4] | Potency [5] | Potency [6] | outcome [7] | max response [8] -0.153% | Potency [9] | Potency [10] | outcome [11] | Potency [12] | Potency [13] | Potency [14] | Potency [15] | Potency [16] | Potency [17] | Potency [18] | outcome [19] | Potency [20]
